Hit rate of the full screen: of about 1,100 compounds, about 260 (24%) were called active. Only a sample is shown. A number with no mark means an inactive call.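 Rule for the calls: active = surface receptor percent response at or below 58%, roughly 3 SD from nonfluorescent compounds; inactive = the rest.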

The target in this assay is Beta-2 adrenergic receptor (Homo sapiens) (UniProt P07550). Nature of the assay: beta2AR agonists via receptor internalization, confirmation, cell-based, FAP fluorogen, flow cytometry, single point, cherry pick 1 (AID 540358). The note with it: Am2.2-beta2AR cells, at 10 µM, active compounds read low.
Beta-2 adrenergic receptor (Homo sapiens), sequence (P07550 whole entry, looked up): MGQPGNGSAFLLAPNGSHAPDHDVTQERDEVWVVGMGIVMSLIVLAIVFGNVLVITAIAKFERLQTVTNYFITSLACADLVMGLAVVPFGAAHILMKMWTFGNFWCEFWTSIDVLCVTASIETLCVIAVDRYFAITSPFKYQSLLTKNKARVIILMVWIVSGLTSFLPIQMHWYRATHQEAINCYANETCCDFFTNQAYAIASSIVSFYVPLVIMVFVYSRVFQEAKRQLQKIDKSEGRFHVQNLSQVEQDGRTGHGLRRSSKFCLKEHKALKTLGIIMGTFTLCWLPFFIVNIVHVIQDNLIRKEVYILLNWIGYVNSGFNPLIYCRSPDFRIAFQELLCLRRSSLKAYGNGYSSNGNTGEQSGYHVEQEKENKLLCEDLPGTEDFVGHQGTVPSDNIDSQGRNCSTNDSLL
In the case of `CCC(=O)c1ccc(OCC(=O)N2CCN(CC(=O)Nc3ccc(C)cc3)CC2)cc1`, the percent response (surface receptor) is 10.7% (active). As to `CC(Cc1ccccc1)NCCC(c1ccccc1)c1ccccc1` (stereo not drawn), the percent response (surface receptor) is 105%. Then `O=C1NC(=O)C(CCc2ccccn2)(Cc2cccc(Cl)c2Cl)C(=O)N1c1ccc(Br)cc1` (stereo not drawn), with 91.2%.

The values above are taken from PubChem BioAssay AID540358 (NMMLSC, 2011).
